In PubChem BioAssay (Tox21) one finds Potency and outcome data, which are given here for 12 compounds.

Each structure is given as a SMILES string. Several values for one entry are separate records, joined by “and”; a condition that tells them apart may be missing. Equal entries are not always repeated. Some structures have more than one record in an assay (separate samples or runs), and their calls can disagree. Activity calls are given as the source filed them. Unless noted, the call rests on the fitted dose curve; in most records, active means well fitted curve in the direction sought with a large enough effect in the repeat runs; inconclusive means weak or mixed curves; inactive means no such curve, though single readings can be large; an effect the other way counts as inactive or inconclusive.

The nature of experiment [1]: qHTS assay to identify small molecule antagonists of the thyroid receptor (TR) signaling pathway - cell viability counter screen (AID 743064). Further: nearly all actives have a fitted effect of over 50% in size. Further: potency means the concentration at half of the fitted maximal effect. The method in brief: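 Plate GH3.TRE-Luc cells; incubate 4 h at 37 °C; add compound, then T3 to 1 nM final; incubate 23.5 h; add CellTiter-Fluor; incubate 30 min at 37 °C, 5% CO2; read fluorescence.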
(In qHTS, concentration-response curves come from the screen itself.)

Experiment [2] is described as follows: qHTS assay to identify small molecule antagonists of the thyroid receptor (TR) signaling pathway (AID 743065). Further: nearly all actives have a fitted effect of over 55% in size. Further: potency means the concentration at half of the fitted maximal effect. The method in brief:
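Antagonism measured as loss of luciferase signal in GH3 cells stably carrying a TRE-luciferase reporter, co-treated with compound and T3 (1 nM final) for 23.5 h at 37 C. Viability was read in the same well by CellTiter-Fluor.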

For experiment [3], the system named is thyroid hormone receptor (rat, GH3 cells). Nature of the experiment: qHTS assay to identify small molecule agonists of the thyroid receptor (TR) signaling pathway (AID 743066; calls by dose curve).
A short description of experiment [4]: qHTS assay to identify small molecule antagonists of the estrogen receptor alpha (ER-alpha) signaling pathway - cell viability counter screen (AID 743074; calls by dose curve; further: nearly all actives have a fitted effect of over 45% in size; further: potency means the concentration at half of the fitted maximal effect).
A short description of experiment [5]: qHTS assay to identify small molecule antagonists of the estrogen receptor alpha (ER-alpha) signaling pathway using the BG1 cell line - cell viability counter screen (AID 743081).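 Further: compound given together with 17beta-estradiol as the ER stimulus; nearly all actives have a fitted effect of over 45% in size.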 Further: potency means the concentration at half of the fitted maximal effect.
The target of experiment [6] is Aromatase (Homo sapiens) (UniProt P11511). Nature of the experiment: qHTS assay to identify aromatase inhibitors (AID 743083). Further: nearly all actives have a fitted effect of over 55% in size. Further: potency means the concentration at half of the fitted maximal effect.
Chain of Aromatase (Homo sapiens) (P11511 whole entry, looked up): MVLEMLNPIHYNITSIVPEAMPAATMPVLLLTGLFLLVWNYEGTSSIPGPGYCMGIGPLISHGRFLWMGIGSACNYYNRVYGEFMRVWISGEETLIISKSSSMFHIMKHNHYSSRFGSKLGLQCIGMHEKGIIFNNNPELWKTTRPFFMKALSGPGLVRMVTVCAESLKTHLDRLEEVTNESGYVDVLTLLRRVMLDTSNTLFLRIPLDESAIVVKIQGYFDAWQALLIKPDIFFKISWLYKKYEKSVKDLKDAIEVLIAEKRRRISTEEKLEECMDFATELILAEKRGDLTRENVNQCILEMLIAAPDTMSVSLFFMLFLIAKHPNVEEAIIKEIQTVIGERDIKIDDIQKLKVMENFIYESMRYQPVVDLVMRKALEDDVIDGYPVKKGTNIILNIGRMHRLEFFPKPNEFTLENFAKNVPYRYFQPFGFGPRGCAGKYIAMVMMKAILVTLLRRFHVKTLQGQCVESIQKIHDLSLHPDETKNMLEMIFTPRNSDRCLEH
Experiment [7] in a line: qHTS assay to identify aromatase inhibitors - cell viability counter screen (AID 743084).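 Further: cells stimulated with testosterone during compound exposure; nearly all actives have a fitted effect of over 55% in size.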 Further: potency means the concentration at half of the fitted maximal effect.
Experiment [8] addresses Aryl hydrocarbon receptor (Homo sapiens) (UniProt P35869). Nature of the experiment: qHTS assay to identify small molecule that activate the aryl hydrocarbon receptor (AhR) signaling pathway (AID 743085). Further: nearly all actives have a fitted effect of over 15% in size. Further: potency means the concentration at half of the fitted maximal effect.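 On activation: HG2L7.5c1 human HepG2 liver cells with stably integrated DRE-driven firefly reporter; series mostly up to about 70 µM.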 The essentials:
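Steps: seed HepG2-AhR-luc cells; allow 5 h at 37C; pin-transfer test compound or vehicle; incubate 24 h at 37C; add viability dye (30 min, 37C) and read fluorescence; add luciferase substrate (30 min, RT) and read luminescence.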

Experiment [9] in a line: qHTS assay to identify small molecule that activate the aryl hydrocarbon receptor (AhR) signaling pathway - cell viability counter screen (AID 743086). Further: nearly all actives have a fitted effect of over 45% in size. Further: potency means the concentration at half of the fitted maximal effect. The essentials: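 Cytotoxicity counter screen: CellTiter-Fluor signal (30 min, 37 C) in 4000 HepG2 cells/well carrying the DRE-luciferase reporter, following 24 h compound exposure at 37 C.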
Experiment [10] has as its target Peroxisome proliferator-activated receptor gamma (Homo sapiens) (UniProt P37231). Nature of the experiment: qHTS assay to identify small molecule agonists of the peroxisome proliferator-activated receptor gamma (PPARg) signaling pathway (AID 743094; active means well fitted activation curve with a large enough effect in the signal ratio in the repeat runs, not every such curve was filed as active; inconclusive means weak or mixed curves, or effect the other way; inactive means no such curve, though single readings can be large or run the other way; the % refers to the signal ratio). The essentials:
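Agonism was assessed in a beta-lactamase reporter system, HEK293H cells with a stably integrated UAS-bla construct under PPARg control; the 17 h treatment at 37C preceded a 1 h room-temperature FRET substrate read.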

The nature of experiment [11]: qHTS assay to identify small molecule antagonists of the peroxisome proliferator-activated receptor gamma (PPARg) signaling pathway - cell viability counter screen (AID 743194). Further: nearly all actives have a fitted effect of over 55% in size. As to conditions: Potency: co-treated with 50 nM rosiglitazone unless noted. The method in brief:
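Viability was measured as CellTiter-Glo luminescence in GeneBLAzer PPARg UAS-bla HEK293H cells. These cells had been exposed 17 h at 37 C to compounds together with rosiglitazone at 50 nM final, with the beta-lactamase readout taken in the same wells.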

A short description of experiment [12]: qHTS assay for small molecule agonists of the antioxidant response element (ARE) signaling pathway (AID 743202; active means well fitted activation curve with a large enough effect in the signal ratio in the repeat runs, not every such curve was filed as active; inconclusive means weak or mixed curves, or effect the other way; inactive means no such curve, though single readings can be large or run the other way; the % refers to the signal ratio; further: potency means the concentration at half of the fitted maximal effect). The method in brief: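 Beta-lactamase reporter activity, read as fluorescence intensity, reflects ARE/Nrf2 pathway induction in HepG2 cells after 16 h compound exposure at 37 C; substrate loading was 2 h at room temperature.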
The nature of experiment [13]: qHTS assay for small molecule agonists of the antioxidant response element (ARE) signaling pathway - cell viability counter screen (AID 743203; calls by dose curve; further: nearly all actives have a fitted effect of over 55% in size; further: potency means the concentration at half of the fitted maximal effect). The method in brief: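 ATP content via CellTiter-Glo luminescence served as the viability measure. Cells: ARE-bla HepG2, 2,000 per well. Exposure: 16 hrs, 37C/5% CO2.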
Experiment [14] in a line: qHTS assay for small molecule activators of the heat shock response signaling pathway - cell viability counter screen (AID 743209). Further: nearly all actives have a fitted effect of over 50% in size. Further: potency means the concentration at half of the fitted maximal effect. The essentials: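 Compounds dissolved in DMSO were added to overnight-plated HSE-bla HeLa cells and left 5 h at 37 C. Cell viability was quantified by luminescence using CellTiter-Glo.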
A short description of experiment [15]: qHTS assay for small molecule activators of the heat shock response signaling pathway (AID 743210; active means well fitted activation curve with a large enough effect in the signal ratio in the repeat runs, with a control signal flat, not every such curve was filed as active; inconclusive means weak or mixed curves; the % refers to the signal ratio;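 further: HeLa cells with beta-lactamase reporter driven by heat shock elements; series mostly up to about 63 µM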). The method in brief: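 Fluorescence from a cleaved B/G FRET substrate (2.5 h, room temp) reports HSE-driven beta-lactamase in HeLa cells treated 5 h at 37 C with DMSO-dissolved compounds.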
Experiment [16] can be described thus: qHTS assay to identify small molecule agonists of the peroxisome proliferator-activated receptor delta (PPARd) signaling pathway - cell viability counter screen (AID 743211). Further: nearly all actives have a fitted effect of over 55% in size. Further: potency means the concentration at half of the fitted maximal effect. The method in brief:
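Viability of GeneBLAzer PPARd UAS-bla HEK293H cells was assessed after 17 h compound incubation at 37C, using CellTiter-Glo reagent added after the reporter read and luminescence recorded 30 min later.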

Experiment [17] deals with Estrogen receptor (Homo sapiens) (UniProt P03372). Nature of the experiment: qHTS assay to identify small molecule antagonists of the estrogen receptor alpha (ER-alpha) signaling pathway (AID 743069; active means well fitted curve in the direction sought with a large enough effect in the signal ratio in the repeat runs, not every such curve was filed as active; inconclusive means weak or mixed curves, or effect the other way; inactive means no such curve, though single readings can be large or run the other way; the % refers to the signal ratio; further: potency means the concentration at half of the fitted maximal effect). The method in brief:
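Fluorescence intensity from a beta-lactamase FRET substrate served as the read-out. Cells: HEK293 with stably integrated ER-alpha-UAS-bla reporter. Agonist 17beta-estradiol was co-added with compounds; incubation 18 hr at 37C, substrate 2 hr at room temperature.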

Experiment [18] has as its target Peroxisome proliferator-activated receptor delta (Homo sapiens) (UniProt Q03181). Nature of the experiment: qHTS assay to identify small molecule agonists of the peroxisome proliferator-activated receptor delta (PPARd) signaling pathway (AID 743212; calls by dose curve). The method in brief:
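Steps: seed PPARd-bla HEK293H cells; incubate 5 h, 37 C, 5% CO2; add compounds in DMSO; incubate, 37 C; add LiveBLAzer B/G FRET substrate; hold 2 h at room temperature; measure fluorescence.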

In experiment [19] the target is Estrogen receptor (Homo sapiens) (UniProt P03372). Nature of the experiment: qHTS assay to identify small molecule agonists of the estrogen receptor alpha (ER-alpha) signaling pathway (AID 743075; calls by dose curve; further: potency means the concentration at half of the fitted maximal effect).
Chain of Estrogen receptor (Homo sapiens) (P03372 whole entry, looked up): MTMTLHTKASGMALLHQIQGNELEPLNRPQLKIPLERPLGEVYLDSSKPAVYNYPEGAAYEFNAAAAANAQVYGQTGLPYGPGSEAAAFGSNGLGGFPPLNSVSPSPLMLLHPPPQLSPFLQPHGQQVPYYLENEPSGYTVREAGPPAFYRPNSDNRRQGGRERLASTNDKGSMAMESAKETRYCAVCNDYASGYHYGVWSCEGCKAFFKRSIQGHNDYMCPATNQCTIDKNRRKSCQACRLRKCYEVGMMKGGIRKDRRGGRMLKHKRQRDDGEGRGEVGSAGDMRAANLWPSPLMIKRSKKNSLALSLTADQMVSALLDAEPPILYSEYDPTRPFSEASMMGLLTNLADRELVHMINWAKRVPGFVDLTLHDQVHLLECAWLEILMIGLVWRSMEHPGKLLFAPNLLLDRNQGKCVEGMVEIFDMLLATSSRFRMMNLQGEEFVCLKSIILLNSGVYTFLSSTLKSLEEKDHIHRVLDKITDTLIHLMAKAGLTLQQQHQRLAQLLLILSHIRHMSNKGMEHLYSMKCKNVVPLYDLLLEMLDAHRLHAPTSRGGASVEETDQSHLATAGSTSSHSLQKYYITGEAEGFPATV
Experiment [20] has the same target. The experiment in a line: qHTS assay to identify small molecule agonists of the estrogen receptor alpha (ER-alpha) signaling pathway using the BG1 cell line (AID 743079). Further: nearly all actives have a fitted effect of over 20% in size.

Chain of Peroxisome proliferator-activated receptor delta (Homo sapiens) (Q03181 whole entry, looked up): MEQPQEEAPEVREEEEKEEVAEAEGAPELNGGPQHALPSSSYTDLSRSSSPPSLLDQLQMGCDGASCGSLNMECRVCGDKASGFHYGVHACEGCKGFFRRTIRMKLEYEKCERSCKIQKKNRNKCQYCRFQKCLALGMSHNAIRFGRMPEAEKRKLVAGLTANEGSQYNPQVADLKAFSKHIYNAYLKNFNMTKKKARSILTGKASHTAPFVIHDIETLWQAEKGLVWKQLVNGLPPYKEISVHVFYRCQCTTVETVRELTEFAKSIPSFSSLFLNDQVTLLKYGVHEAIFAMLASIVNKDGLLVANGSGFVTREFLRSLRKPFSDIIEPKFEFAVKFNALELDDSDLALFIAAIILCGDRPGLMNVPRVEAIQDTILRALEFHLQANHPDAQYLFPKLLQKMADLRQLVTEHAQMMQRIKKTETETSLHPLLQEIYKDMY
Chain of Aryl hydrocarbon receptor (Homo sapiens) (P35869 whole entry, looked up): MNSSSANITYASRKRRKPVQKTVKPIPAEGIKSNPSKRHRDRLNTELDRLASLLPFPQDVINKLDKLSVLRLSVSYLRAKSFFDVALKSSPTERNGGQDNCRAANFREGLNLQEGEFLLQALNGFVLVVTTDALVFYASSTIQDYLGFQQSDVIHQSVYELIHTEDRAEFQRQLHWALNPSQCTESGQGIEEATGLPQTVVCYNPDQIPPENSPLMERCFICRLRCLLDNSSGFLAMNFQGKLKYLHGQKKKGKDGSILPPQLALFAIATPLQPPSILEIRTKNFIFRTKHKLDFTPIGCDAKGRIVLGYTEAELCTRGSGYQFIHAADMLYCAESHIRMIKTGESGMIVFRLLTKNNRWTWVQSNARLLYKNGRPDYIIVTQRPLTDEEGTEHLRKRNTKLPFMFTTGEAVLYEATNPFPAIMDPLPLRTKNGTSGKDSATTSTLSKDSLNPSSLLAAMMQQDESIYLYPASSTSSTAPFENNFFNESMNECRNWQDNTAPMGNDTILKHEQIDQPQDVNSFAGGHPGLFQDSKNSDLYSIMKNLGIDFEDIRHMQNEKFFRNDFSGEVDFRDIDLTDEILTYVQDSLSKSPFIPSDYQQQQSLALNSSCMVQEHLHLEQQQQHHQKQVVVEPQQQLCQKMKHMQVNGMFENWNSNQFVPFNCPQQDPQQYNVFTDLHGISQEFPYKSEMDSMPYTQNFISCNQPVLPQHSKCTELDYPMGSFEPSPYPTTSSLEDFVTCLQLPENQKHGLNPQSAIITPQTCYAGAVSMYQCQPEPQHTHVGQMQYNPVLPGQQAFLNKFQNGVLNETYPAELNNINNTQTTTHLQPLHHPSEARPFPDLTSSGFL
Chain of Peroxisome proliferator-activated receptor gamma (Homo sapiens) (P37231 whole entry, looked up): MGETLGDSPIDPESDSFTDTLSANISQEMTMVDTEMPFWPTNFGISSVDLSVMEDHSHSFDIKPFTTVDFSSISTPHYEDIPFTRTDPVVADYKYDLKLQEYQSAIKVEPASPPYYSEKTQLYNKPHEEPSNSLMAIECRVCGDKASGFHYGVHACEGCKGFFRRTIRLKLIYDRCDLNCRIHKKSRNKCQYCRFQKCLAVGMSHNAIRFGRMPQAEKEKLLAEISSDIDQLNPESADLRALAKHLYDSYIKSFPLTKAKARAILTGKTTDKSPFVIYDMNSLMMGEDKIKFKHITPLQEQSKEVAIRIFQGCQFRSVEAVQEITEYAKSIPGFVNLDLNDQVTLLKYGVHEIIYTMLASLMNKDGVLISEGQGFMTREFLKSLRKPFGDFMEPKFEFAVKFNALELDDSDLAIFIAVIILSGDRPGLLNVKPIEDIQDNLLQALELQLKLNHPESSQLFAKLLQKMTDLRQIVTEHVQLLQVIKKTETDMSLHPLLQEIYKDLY

Take `COc1ccccc1N`: the Potency entry in [1], in experiment [2], in experiment [3], in experiment [4], in experiment [5] and in experiment [6] was “inactive” in each case. Also, the Potency entry in [7], in experiment [9], in experiment [11], in [12], in experiment [13] and in experiment [14] was “inactive” throughout. In experiment [16], the Potency result is “inactive”. The Potency in experiment [8] was 54.4 µM (active) and inactive. The compound was classed as inactive in experiment [10] and in experiment [15].

For `CCCCCCCCCCCCCC[P+](CCCCCC)(CCCCCC)CCCCCC`, the Potency was 6.14 µM (active) and 5.49 µM (active) and 3.06 µM (active) in [1]; 3.87 µM (active) and 4.36 µM (active) and 2.43 µM (active) in experiment [2]; 982 nM [inconclusive] (active) and 985 nM [inconclusive] (active) and 775 nM [inconclusive] (active) in [17]; 13.9 µM (active) and 11.1 µM (active) in experiment [4]; 19.4 µM (active) and 13.8 µM (active) in [5]; 6.14 µM (active) and 3.89 µM (active) and 1.09 µM (active) in experiment [6]. The Potency in experiment [7] is 24.4 µM (active) and 12.3 µM (active); in [9] it was 61.4 µM (active) and 54.9 µM (active) and inactive; in [13], 24.4 µM (active) and 15.5 µM (active) and inactive; in [14] it was 6.19 µM (active) and 7.82 µM (active); in [16] it was 7.8 µM (active) and 2.47 µM (active) and 61.6 nM (active). Moreover, the Potency entry in [3], in experiment [8] and in experiment [12] was “inactive” in each case. In addition, the outcome in [15] and in experiment [18] was inactive.

For `CCNc1nc(Cl)nc(NCC)n1`, the Potency entry in experiment [1], in experiment [2], in experiment [3], in experiment [17], in experiment [4] and in experiment [19] was “inactive” throughout. Also, the Potency result in experiment [20], in [5], in [6], in experiment [7], in experiment [8] and in experiment [9] was “inactive” each time. For the same compound, the Potency entry in experiment [12], in experiment [13], in experiment [14] and in [16] was “inactive” in each case. Besides, the call in experiment [10] and in experiment [15] was inactive.

As for `CC[N+](CC)(CC)CC`, the Potency entry in experiment [1], in experiment [2], in experiment [3], in experiment [4], in experiment [5] and in experiment [6] was “inactive” throughout. Further, the Potency result in experiment [7], in experiment [8], in experiment [9], in [12], in [13] and in experiment [14] was “inactive” throughout. Also, in experiment [16], the Potency result is “inactive”. Further, the compound was called inactive in [15].

On to `COP(=O)(OC)C(O)C(Cl)(Cl)Cl` (stereo unspecified), for which the Potency entry in experiment [1], in [2], in experiment [3], in [4], in [5] and in [6] was “inactive” each time. The Potency entry in [7], in experiment [8], in experiment [9], in [11], in experiment [13] and in experiment [14] was “inactive” each time. For the same compound, in experiment [16], the Potency entry is “inactive”. The outcome in experiment [10], in experiment [15] and in [18] was inactive.

In the case of `CCCCCC[n+]1ccccc1`, the Potency result in [1], in experiment [2], in experiment [3], in experiment [4], in experiment [5] and in experiment [6] was “inactive” throughout. In addition, the Potency entry in experiment [7], in experiment [8], in [9], in experiment [13] and in experiment [14] was “inactive” throughout. Also, the Potency in [12] was 43.2 µM (active) and inactive and 17.2 µM (active); in [16], 55.5 µM (active) and 55.3 µM (active) and inactive. The compound was classed as inactive in [15].

With `COP(=O)(OC)OC=C(Cl)Cl`, the Potency entry in experiment [1], in experiment [2], in [3], in experiment [4], in [19] and in experiment [20] was “inactive” in each case. Also, the Potency result in experiment [5], in [6], in [7], in experiment [8], in experiment [9] and in experiment [12] was “inactive” throughout. Besides, the Potency result in experiment [13], in experiment [14] and in experiment [16] was “inactive” each time. Also, the Potency in experiment [17] is 10.7 µM [inhibitor] (active) and inactive. For the same compound, the compound was classed as inactive in experiment [10] and in [18].

For the compound `CCCC[N+]1(C)CCCCC1`, the Potency entry in experiment [1], in experiment [2], in [3], in experiment [4], in [5] and in experiment [6] was “inactive” throughout. Also, the Potency entry in [7], in experiment [8], in [9], in experiment [11], in experiment [12] and in [13] was “inactive” in each case. The Potency entry in experiment [14] and in experiment [16] was “inactive” throughout.

In the case of `Cc1cc(-c2ccc(N)c(C)c2)ccc1N`, the Potency result in experiment [1], in experiment [2], in experiment [3], in [17], in experiment [4] and in experiment [20] was “inactive” in each case. Also, the Potency entry in experiment [5], in experiment [6], in experiment [7], in [9], in experiment [13] and in experiment [14] was “inactive” throughout. In addition, the Potency result in experiment [16] was “inactive”. For the same compound, the Potency was 19.2 nM [inconclusive] (active) and 48.8 µM [inconclusive] (active) and 61.7 µM [inconclusive] (active) in [19]; 8.73 µM (active) in experiment [12]. Also, the result in experiment [10] and in experiment [15] was inactive.

As to `COc1ccc(N)cc1`, the Potency result in [1], in [2], in experiment [3], in [4], in [5] and in [6] was “inactive” throughout. Besides, the Potency entry in experiment [7], in [9], in [11], in experiment [12], in experiment [13] and in [14] was “inactive” throughout. Besides, in experiment [16], the Potency entry is “inactive”. Moreover, the Potency in experiment [8] is 60.1 µM (active) and inactive and 30.6 µM (active). The compound was classed as inactive in experiment [10], in experiment [15] and in experiment [18].

Consider `CCC(=O)C(CC(C)N(C)C)(c1ccccc1)c1ccccc1` (stereo unspecified), for which the Potency was 24.4 µM (active) and 27.1 µM (active) and 33 µM (active) in experiment [1]; 27.4 µM (active) and 30.4 µM (active) and 41.5 µM (active) in [2]. Further, the Potency entry in experiment [3], in experiment [17], in [4], in [19], in [20] and in [5] was “inactive” throughout. Moreover, the Potency entry in experiment [6], in experiment [8], in experiment [9], in experiment [13] and in experiment [14] was “inactive” in each case. The call in experiment [10] and in experiment [15] was inactive.

Regarding `Cc1cc(Cl)ccc1N`, the Potency entry in experiment [1], in experiment [2], in [3], in [4], in experiment [5] and in [6] was “inactive” in each case. Further, the Potency result in experiment [7], in experiment [9], in experiment [12], in [13], in experiment [14] and in [16] was “inactive” in each case. In addition, in experiment [8], the Potency is 31.3 µM (active) and 33.6 µM (active). Besides, the call in experiment [10], in experiment [15] and in experiment [18] was inactive.
